High-throughput results deposited in PubChem BioAssay by several laboratories.
tim23-1 inh = growth inhibitors of tim23-1 mutant yeast, primary screen, luminescence, uHTS; S. cerevisiae tim23-1 growth, BacTiter-Glo luminescence, 24 h; inhibition, % at 20 µM; 1.3% of 330,000 active; AID 463212, 2010;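 active = growth inhibition of the mutant yeast at or above 50%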;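 note: temperature-sensitive mutant grown at 25 °C; plate controls were DMSO-treated mutant yeast for no effect and medium wells lacking yeast for full effect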
SKKanGAS inh = S. pyogenes SKKanGAS growth inhibitors in kanamycin, primary screen, streptokinase expression inhibitor project, SKKanGAS strain, BacTiter-Glo luminescence | 6 h | inhibition, % at 7.5 µM | 1.3% of 300,000 active | AID 1662, 2009;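 active = mean replicate score, as percent of positive control median, at least 50; inconclusive = mean below 50 but one replicate at or above 50; inactive = mean and every replicate below 50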;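 note: strain carries kanamycin resistance gene driven by streptokinase promoter and grows in 40 µg/ml kanamycin; loss of luminescence reflects streptokinase promoter inhibition or plain growth inhibition; 0% = median of DMSO wells and 100% = positive control at its reference dose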
tim10-1 inh = growth inhibitors of tim10-1 mutant yeast, primary screen, luminescence, uHTS | 2.2% of 330,000 active | AID 463190, 2010 | S. cerevisiae tim10-1 ts strain growth, BacTiter-Glo, 24 h | inhibition, % at 20 µM;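 active = inhibition of at least 40%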;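 note: mutant grown at 25 °C; 0% = DMSO wells with yeast and 100% = wells holding no yeast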
NALP1 inh = NALP1 inflammasome inhibitors in reconstituted yeast, colorimetric, S. cerevisiae, triplicate retest | S. cerevisiae NALP1/ASC/caspase-1 growth, X-gal OD620, 72 h | inhibition, % at 10 µM | 0.61% of 280,000 active; in the data active = inhibition mostly above about 24%, no sharp cut-off; inactive = mostly below about 32%
NALP3 yeast inh = NALP3 inflammasome inhibitors in reconstituted yeast, primary screen, luminescence, uHTS. 0.39% of 330,000 active. Yeast reconstituted NLRP3/ASC/caspase-1, beta-gal luminescence, 24 h. inhibition, % at 10 µM;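 active = inhibition of 50% or more; inactive = inhibition below 50%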;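 note: plate controls were induced DMSO wells for no effect and uninduced yeast grown without galactose for full effect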
TIM10 inh = growth inhibitors of isogenic TIM10 control yeast, primary screen, counter-screen for tim10-1 yeast inhibitor project, luminescence, uHTS; inhibition, % at 10 µM; S. cerevisiae TIM10 strain growth, BacTiter-Glo luminescence, 24 h; AID 463195, 2010; 1.4% of 330,000 active;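 active = inhibition of 40% or more at the single tested concentration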;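 note: wild-type TIM10 isogenic control strain grown at permissive 25 °C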
tim10-1 confirm = growth inhibitors of tim10-1 mutant yeast, confirmation, single concentration, luminescence, S. cerevisiae; shares compounds with tim10-1 inh; S. cerevisiae tim10-1 ts strain growth, BacTiter-Glo, 24 h; inhibition, % at 20 µM; 56% of 7,400 active; AID 463213, 2010;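 active = inhibition of yeast growth at or above a set limit in either of two repeat tests at 20 µM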;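 note: tim10-1 mutant grown at permissive 25 °C to find synthetic lethal compounds; 0% = DMSO yeast wells and 100% = medium wells without yeast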
TIM10 conf = growth inhibitors of wild-type TIM10 yeast, confirmation, counter-screen for tim10-1 synthetic lethality project, single concentration, luminescence, S. cerevisiae; 63% of 4,600 active; S. cerevisiae tim10 strain growth, BacTiter-Glo luminescence, 24 h; shares compounds with TIM10 inh; inhibition, % at 10 µM;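 active = inhibition of yeast growth at or above a set limit in either of two replicates at 10 µM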;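 note: this counterscreen used the strain with wild-type TIM10; 0% = yeast with DMSO and 100% = medium wells lacking yeast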
tim23-1 confirm = tim23-1 mutant yeast growth inhibitors, confirmation, luminescence, single concentration; shares compounds with tim23-1 inh; S. cerevisiae tim23-1 growth, BacTiter-Glo luminescence, 24 h; inhibition, % at 20 µM; 83% of 4,400 active; AID 463218, 2010;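 active = inhibition above about 39% in either of two replicate wells at 20 µM, limit read from the data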;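 note: temperature-sensitive tim23-1 mutant grown at 25 °C; 0% = DMSO wells with yeast and 100% = medium wells without yeast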
* = called active by the depositor; ? = inconclusive; · = no result given. An excerpt weighted towards active compounds, which were near 4.9% of everything screened.

SMILES	tim23-1 inh	SKKanGAS inh	tim10-1 inh	NALP1 inh	NALP3 yeast inh	TIM10 inh	tim10-1 confirm	TIM10 conf	tim23-1 confirm
CCOC(=O)C1(CCOC)CCN(C/C=C/c2ccccc2OC)CC1	·	-1	·	·	·	·	·	·	·
COc1ccc(/C=N\NC(=S)SCN2C(=O)C3CCC(C)(C2=O)C3(C)C)cc1 (configuration not stated)	52*	4	49*	·	23	52*	40*	-8	51*
O=C(Nc1ccc(Cl)c(Cl)c1)C1=Cc2ccccc2OC1	44	75*	40*	5	-5	50*	53*	60*	·
CN1CCN(C2=Cc3cc(Cl)ccc3Sc3cc(F)ccc32)CC1	78*	90*	57*	19	24	-15	40*	·	67*
Cc1ccc2sc(N3CCN(C(=O)c4ccc([N+](=O)[O-])o4)CC3)nc2c1C	30	26	19	·	32	-28	·	·	·
O=C(NCc1ccc(F)cc1)c1ccncc1	-10	-4	-4	19	4	5	·	·	·
COc1ccc(C(=O)Nc2ccccc2C(=O)N/N=C/c2ccncc2)cc1OC	61*	22	43*	8	3	33	55*	·	53*
O=C(Nc1scc(-c2ccccc2)c1C(=O)O)c1ccccc1Cl	17	24	8	12	5	-13	·	·	·
O=C(CCSc1ccc(Br)cc1)c1ccc(O)cc1	62*	24	50*	5	11	17	49*	·	74*
Cc1cc(C)c(S(=O)(=O)c2ccccc2)c(OC(=O)c2ccc(Cl)cc2Cl)n1	74*	·	46*	10	3	52*	42*	-8	76*
CCc1nc2sc3ccccc3c(=O)c2c(=O)n1Cc1ccc(OC)cc1	53*	20	40*	·	31	17	31*	·	41*
O=C1c2ccc(Oc3cccc([N+](=O)[O-])c3)cc2C(=O)N1c1ccccn1	52*	4	46*	12	3	62*	54*	42*	65*
O=C(COC(=O)CNS(=O)(=O)c1c(F)cccc1F)NC(=O)NC1CCCCC1	6	·	9	·	3	2	·	·	·
CCC(=O)NC(=S)NNC(=O)c1ccccc1[N+](=O)[O-]	56*	-1	45*	-5	13	53*	76*	60*	64*
CC(=O)Nc1ccc(NC(=O)COC(=O)CCCc2c[nH]c3ccccc23)cc1	1	-4	-20	·	8	-4	·	·	·
COc1ccc(C(=O)c2c(C(F)(F)F)oc3c2C(=O)c2ccccc2C3=O)cc1OC	67*	100*	52*	4	4	38	40*	·	68*
NS(=O)(=O)c1ccc(OC(=O)CNC(=O)OCc2ccccc2)cc1	5	-3	-11	·	9	7	·	·	·
COc1ccccc1C(=O)O/N=C(\N)c1ccc(Cl)cc1	64*	-4	50*	18	11	36	45*	·	54*
CCOc1ncccc1C(=O)OCC(=O)NCc1ccc(C(=O)OC)cc1	1	·	-2	·	26	6	·	·	·
Cc1ccc(C(=O)N/N=C\c2ccc([N+](=O)[O-])s2)cn1	56*	5	49*	16	24	40*	42*	-32	58*
CC(=O)Oc1oc(-c2ccccc2)nc1C=Nc1ccccc1	77*	1	53*	4	12	41*	49*	44*	76*
CN(CC(=O)Nc1ccc(F)cc1)C(=O)C1CCCC1	-5	·	1	·	0	9	·	·	·
C[C@H](CO)N1C[C@H](C)[C@@H](CN(C)C(=O)NC2CCCCC2)Oc2c(NC(=O)C3CC3)cccc2C1=O	-8	·	-10	·	7	-1	·	·	·
CCCCc1nnc(NC(=O)Cc2ccc(S(=O)(=O)N3CCOCC3)s2)s1	4	·	6	·	6	-7	·	·	·
O=C(Nc1ccc(S(=O)(=O)Nc2ccccn2)cc1)c1ccc(Cl)cc1Cl	-2	-6	-2	7	5	-3	·	·	·
SMILES	tim23-1 inh	SKKanGAS inh	tim10-1 inh	NALP1 inh	NALP3 yeast inh	TIM10 inh	tim10-1 confirm	TIM10 conf	tim23-1 confirm
CCCNC(=O)c1nnsc1S(=O)c1ccc(Cl)cc1 (configuration not stated)	82*	17	91*	103*	41	83*	87*	96*	91*
CCOC(=O)N1CCN(S(=O)(=O)c2ccc(C(=O)N(CCN(C)C)c3nc4ccc(CC)cc4s3)cc2)CC1	8	4	31	9	23	7	·	·	·
O=C(/C=C/c1ccccc1)/C=C/c1ccccc1	59*	-8	48*	61	27	53*	49*	-29	67*
CCCCCn1c(=N)c(S(=O)(=O)c2ccc(Br)cc2)cc2c(=O)n3cccc(C)c3nc21	13	-8	39	13	11	1	·	·	·
Cc1ccc(C)c(C(=O)O/N=C(\N)c2ccc(Br)cc2)c1	86*	3	57*	3	33	87*	33*	87*	61*
CNC(=O)c1c(NC(=O)C2=COCCO2)sc2c1CCC(C)C2 (configuration not stated)	56*	·	51*	0	9	31	23	·	50*
CC1Cc2ccccc2N1C(=S)NC(=O)c1cccc(Br)c1 (configuration not stated)	52*	93*	44*	11	10	59*	32*	5	58*
Nc1nccnc1C(=O)OCC(=O)NCCc1ccc(Cl)cc1	10	·	12	·	8	-6	·	·	·
CCCCCCCCCCn1c2c(c(=N)c3c1CCC3)CCC2	83*	?	65*	34*	43	39	30	·	76*
Cc1[nH]nc2c1C(c1cc(Br)cs1)C(C#N)=C(N)O2 (configuration not stated)	61*	-10	53*	25	19	30	35*	·	45*
COC(=O)c1ccc(C(=O)NC2CCSc3ccccc32)cc1 (configuration not stated)	9	2	-1	-15	36	28	·	·	·
COc1ccc(-c2ccc(NC(=O)c3ccco3)cc2)nn1	57*	34	47*	·	37	46*	22	30	51*
